Source: the supplement of paper PMC6411743
± gives the standard deviation of the averaged measurements. The full data set covers some 5,400 targets. This sample favours those with the largest changes.

Compound: Nc1nc2c(ncn2[C@@H]2O[C@H](COP(=O)(O)OP(=O)(O)OP(=O)(O)O)[C@@H](O)[C@H]2O)c(=O)[nH]1 [guanosine triphosphate]
Assay: NP40-soluble protein abundance relative to vehicle (solubility fold change) (ratio); higher = more soluble protein in presence of GTP
Summary of the method: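 Crude Jurkat lysate, prepared by Dounce homogenisation, was exposed to eight concentrations from 0.1 to 10 mM for 10 min at room temperature and then 3 min at 37 °C. Solubilisation used 0.8% NP40 with benzonase for 60 min at 4 °C, followed by ultracentrifugation and TMT labelling of the supernatant for LC-MS/MS. After vsn normalisation of intensities, each value is the fold change against the detergent-processed vehicle within each replicate, across three independent experiments.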

Chain of UniProt O75582 (O75582 whole entry, looked up, one chain of several): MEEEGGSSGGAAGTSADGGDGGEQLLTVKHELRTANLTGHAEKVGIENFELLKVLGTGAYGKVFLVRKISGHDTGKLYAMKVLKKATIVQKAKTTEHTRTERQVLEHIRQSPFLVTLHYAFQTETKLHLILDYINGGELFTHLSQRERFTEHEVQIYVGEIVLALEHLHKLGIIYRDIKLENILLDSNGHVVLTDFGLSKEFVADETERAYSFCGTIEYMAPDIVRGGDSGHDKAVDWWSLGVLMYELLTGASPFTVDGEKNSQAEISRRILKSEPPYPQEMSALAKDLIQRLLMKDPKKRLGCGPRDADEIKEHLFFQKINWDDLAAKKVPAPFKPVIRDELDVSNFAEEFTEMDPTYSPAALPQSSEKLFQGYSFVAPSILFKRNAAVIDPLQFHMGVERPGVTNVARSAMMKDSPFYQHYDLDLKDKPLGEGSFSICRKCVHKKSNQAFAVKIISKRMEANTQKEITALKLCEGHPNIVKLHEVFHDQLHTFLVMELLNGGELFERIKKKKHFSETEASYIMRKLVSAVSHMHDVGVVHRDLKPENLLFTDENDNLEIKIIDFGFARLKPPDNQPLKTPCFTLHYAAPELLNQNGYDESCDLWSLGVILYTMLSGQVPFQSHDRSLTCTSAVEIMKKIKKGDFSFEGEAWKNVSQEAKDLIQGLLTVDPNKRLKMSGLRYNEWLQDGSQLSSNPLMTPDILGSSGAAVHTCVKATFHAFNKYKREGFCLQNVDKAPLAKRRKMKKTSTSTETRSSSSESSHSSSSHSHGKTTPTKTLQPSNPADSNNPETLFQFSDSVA
Chain of UniProt P27540 (P27540 whole entry): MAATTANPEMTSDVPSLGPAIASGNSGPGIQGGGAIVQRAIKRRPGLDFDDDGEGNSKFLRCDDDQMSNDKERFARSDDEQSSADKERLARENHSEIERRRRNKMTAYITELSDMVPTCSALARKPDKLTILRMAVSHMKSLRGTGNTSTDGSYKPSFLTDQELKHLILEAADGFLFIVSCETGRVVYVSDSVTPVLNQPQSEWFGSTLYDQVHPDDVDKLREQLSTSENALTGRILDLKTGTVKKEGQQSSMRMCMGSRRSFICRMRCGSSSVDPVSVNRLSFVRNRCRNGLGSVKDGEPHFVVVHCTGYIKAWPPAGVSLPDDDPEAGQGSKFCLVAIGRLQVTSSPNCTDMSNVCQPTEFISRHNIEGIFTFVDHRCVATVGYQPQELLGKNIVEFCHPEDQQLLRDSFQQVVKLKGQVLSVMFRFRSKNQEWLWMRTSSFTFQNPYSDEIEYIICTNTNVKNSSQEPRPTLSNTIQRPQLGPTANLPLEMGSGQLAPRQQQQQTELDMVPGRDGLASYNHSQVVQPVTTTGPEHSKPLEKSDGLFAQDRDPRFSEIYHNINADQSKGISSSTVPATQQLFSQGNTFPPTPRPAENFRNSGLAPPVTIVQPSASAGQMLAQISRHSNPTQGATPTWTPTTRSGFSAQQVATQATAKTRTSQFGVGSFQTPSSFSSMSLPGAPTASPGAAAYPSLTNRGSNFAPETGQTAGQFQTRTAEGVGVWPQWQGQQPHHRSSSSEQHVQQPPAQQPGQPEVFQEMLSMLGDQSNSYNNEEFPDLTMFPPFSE
Chain of UniProt O15260 (O15260 whole entry, one chain of several): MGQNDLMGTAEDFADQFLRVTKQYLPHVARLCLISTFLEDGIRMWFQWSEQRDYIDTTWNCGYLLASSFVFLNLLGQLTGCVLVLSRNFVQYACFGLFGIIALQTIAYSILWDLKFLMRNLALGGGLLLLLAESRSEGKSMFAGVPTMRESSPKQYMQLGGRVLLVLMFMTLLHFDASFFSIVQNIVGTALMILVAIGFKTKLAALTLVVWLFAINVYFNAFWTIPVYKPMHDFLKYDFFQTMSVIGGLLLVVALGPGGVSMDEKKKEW
Chain of UniProt P51116 (P51116 whole entry): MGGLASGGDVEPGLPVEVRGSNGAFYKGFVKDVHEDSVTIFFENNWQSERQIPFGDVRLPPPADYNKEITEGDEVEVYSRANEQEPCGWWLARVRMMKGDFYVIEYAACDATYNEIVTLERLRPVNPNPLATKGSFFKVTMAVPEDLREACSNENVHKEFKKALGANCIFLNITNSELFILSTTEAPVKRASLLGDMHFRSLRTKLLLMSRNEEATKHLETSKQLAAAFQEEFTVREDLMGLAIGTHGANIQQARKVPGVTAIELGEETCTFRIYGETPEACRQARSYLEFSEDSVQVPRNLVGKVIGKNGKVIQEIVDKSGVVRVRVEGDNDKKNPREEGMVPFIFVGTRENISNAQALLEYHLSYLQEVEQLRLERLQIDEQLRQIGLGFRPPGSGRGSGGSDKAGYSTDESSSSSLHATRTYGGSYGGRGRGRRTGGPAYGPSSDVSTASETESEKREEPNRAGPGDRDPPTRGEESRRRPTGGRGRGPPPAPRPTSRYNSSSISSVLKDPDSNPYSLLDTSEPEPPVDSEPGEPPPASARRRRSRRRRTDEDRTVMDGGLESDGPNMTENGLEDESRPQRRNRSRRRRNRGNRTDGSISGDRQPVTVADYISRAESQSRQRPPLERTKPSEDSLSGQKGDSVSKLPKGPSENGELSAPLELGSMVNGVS
Chain of UniProt P38159 (P38159 whole entry): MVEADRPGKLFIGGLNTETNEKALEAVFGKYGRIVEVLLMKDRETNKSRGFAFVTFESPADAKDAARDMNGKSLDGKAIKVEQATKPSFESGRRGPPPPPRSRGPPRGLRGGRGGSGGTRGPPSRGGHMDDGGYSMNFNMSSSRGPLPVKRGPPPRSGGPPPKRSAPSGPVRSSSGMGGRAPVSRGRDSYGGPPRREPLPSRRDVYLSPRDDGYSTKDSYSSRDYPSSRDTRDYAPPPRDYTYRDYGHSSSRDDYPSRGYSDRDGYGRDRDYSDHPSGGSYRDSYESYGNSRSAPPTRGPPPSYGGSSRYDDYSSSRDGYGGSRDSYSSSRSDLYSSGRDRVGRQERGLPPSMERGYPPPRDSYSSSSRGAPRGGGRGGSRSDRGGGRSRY
Chain of UniProt P37198 (P37198 whole entry): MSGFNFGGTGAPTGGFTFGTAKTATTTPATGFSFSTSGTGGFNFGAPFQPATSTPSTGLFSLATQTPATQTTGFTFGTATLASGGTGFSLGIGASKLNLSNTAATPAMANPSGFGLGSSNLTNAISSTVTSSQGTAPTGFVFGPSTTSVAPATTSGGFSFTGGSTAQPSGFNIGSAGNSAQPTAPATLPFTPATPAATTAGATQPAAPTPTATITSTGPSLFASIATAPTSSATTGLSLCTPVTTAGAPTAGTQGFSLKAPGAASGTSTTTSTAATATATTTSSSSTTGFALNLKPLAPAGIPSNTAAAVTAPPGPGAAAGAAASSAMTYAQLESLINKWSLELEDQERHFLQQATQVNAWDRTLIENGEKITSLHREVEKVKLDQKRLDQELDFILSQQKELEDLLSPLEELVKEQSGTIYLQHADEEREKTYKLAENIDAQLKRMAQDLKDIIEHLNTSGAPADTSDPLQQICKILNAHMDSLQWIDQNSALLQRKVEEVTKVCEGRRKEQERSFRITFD
Chain of UniProt P13051 (P13051 whole entry): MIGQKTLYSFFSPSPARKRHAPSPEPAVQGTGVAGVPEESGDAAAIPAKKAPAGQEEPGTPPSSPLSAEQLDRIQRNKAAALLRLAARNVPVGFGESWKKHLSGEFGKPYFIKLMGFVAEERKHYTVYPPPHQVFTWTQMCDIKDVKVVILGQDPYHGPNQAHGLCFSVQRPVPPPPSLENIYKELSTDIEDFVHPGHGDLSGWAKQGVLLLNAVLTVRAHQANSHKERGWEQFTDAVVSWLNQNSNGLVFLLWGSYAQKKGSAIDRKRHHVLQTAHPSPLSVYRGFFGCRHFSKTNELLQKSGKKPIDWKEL
Chain of UniProt O43615 (O43615 whole entry): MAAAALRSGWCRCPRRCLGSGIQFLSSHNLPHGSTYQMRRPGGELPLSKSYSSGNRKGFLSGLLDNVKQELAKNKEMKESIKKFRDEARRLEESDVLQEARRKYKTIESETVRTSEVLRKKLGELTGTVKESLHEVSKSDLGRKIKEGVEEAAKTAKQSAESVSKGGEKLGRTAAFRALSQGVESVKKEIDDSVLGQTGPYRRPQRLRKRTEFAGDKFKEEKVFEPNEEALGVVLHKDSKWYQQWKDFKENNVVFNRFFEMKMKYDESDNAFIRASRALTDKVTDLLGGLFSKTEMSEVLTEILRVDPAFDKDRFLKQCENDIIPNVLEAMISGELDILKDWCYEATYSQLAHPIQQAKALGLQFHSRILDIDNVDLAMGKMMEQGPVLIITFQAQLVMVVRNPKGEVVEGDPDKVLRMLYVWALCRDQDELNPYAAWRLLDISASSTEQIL
Chain of UniProt Q13227 (Q13227 whole entry, one chain of several): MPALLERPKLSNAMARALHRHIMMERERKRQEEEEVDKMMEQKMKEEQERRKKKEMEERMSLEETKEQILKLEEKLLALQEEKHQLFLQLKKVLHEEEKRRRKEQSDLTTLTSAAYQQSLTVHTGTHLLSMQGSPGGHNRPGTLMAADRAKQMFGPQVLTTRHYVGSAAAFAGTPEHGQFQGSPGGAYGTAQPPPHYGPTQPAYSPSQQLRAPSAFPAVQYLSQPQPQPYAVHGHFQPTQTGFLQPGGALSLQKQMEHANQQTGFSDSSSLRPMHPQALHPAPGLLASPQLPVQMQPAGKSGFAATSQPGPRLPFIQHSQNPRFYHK
Chain of UniProt P08758 (P08758 whole entry): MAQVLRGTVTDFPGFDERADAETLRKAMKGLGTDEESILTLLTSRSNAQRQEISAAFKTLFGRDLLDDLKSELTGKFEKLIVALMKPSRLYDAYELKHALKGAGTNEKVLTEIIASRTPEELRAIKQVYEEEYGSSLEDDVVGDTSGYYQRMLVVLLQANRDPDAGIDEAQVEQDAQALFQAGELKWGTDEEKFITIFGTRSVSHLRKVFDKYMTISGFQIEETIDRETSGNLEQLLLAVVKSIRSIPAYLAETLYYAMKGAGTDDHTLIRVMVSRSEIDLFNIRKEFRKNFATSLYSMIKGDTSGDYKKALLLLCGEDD
Chain of UniProt P05114 (P05114 whole entry): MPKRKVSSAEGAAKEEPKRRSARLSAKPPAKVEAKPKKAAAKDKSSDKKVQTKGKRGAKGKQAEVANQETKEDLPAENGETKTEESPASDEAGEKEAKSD

Target	NP40-soluble protein abundance (concentration: 0.1mM)	NP40-soluble protein abundance (concentration: 0.5mM)	NP40-soluble protein abundance (concentration: 1mM)	NP40-soluble protein abundance (concentration: 2mM)	NP40-soluble protein abundance (concentration: 4mM)	NP40-soluble protein abundance (concentration: 6mM)	NP40-soluble protein abundance (concentration: 8mM)	NP40-soluble protein abundance (concentration: 10mM)
M0R2S1|P62987 (UniProt P62987)	0.88 ± 0.084	0.895 ± 0.11	1.01 ± 0.17	0.915 ± 0.11	0.89 ± 0.089	0.886 ± 0.068	0.867 ± 0.12	0.941 ± 0.11
P39880-3|Q13948|Q13948-2|P39880 (UniProt Q13948+P39880)	0.948 ± 0.035	0.948 ± 0.058	1.01 ± 0.049	0.978 ± 0.063	1.01 ± 0.054	0.997 ± 0.052	1.03 ± 0.024	1.05 ± 0.063
BANF1 (UniProt O75531)	1.42 ± 0.34	2.98 ± 1.1	5.2 ± 3	5.54 ± 3.3	5.21 ± 3.3	5.08 ± 3	4.35 ± 2	5.71 ± 3.2
H7C0Q6|Q9C037|Q9C037-2|Q9C037-3 (UniProt Q9C037)	1.08 ± 0.076	1.037 ± 0.0073	1.03 ± 0.068	0.998 ± 0.052	0.968 ± 0.069	0.981 ± 0.063	0.979 ± 0.07	0.918 ± 0.074
UniProt P51532|P51532-2|P51532-3|P51532-4|P51532-5|Q9HBD4	1.016 ± 0.0073	1.07 ± 0.045	1.1 ± 0.083	1.15 ± 0.13	1.19 ± 0.15	1.2 ± 0.17	1.24 ± 0.23	1.21 ± 0.21
UniProt O96028|O96028-3|O96028-5	1.04 ± 0.032	1.06 ± 0.049	1.19 ± 0.027	1.26 ± 0.027	1.44 ± 0.053	1.49 ± 0.047	1.59 ± 0.067	1.69 ± 0.062
TIMM23 (UniProt O14925)	0.979 ± 0.016	0.902 ± 0.037	0.856 ± 0.016	0.892 ± 0.02	0.904 ± 0.043	0.877 ± 0.026	0.838 ± 0.046	0.898 ± 0.042
UniProt P49840	0.981 ± 0.028	1.03 ± 0.029	0.913 ± 0.022	0.939 ± 0.02	0.921 ± 0.044	0.925 ± 0.021	0.875 ± 0.051	0.888 ± 0.051
UniProt P20339|P20339-2	0.999 ± 0.016	1.08 ± 0.04	0.875 ± 0.057	0.937 ± 0.059	0.865 ± 0.034	0.85 ± 0.024	0.82 ± 0.13	0.828 ± 0.14
I3L3Y9|I3L4X7|Q13227|Q13227-2 (UniProt Q13227)	0.978 ± 0.059	0.878 ± 0.0093	1.01 ± 0.13	1.01 ± 0.072	1.02 ± 0.11	1.06 ± 0.11	1.03 ± 0.13	1.08 ± 0.14
NUP62 (UniProt P37198)	0.8692 ± 0.0052	0.889 ± 0.025	1.01 ± 0.021	0.955 ± 0.038	0.988 ± 0.064	1.06 ± 0.053	1.08 ± 0.052	1.19 ± 0.047
UniProt P13051|P13051-2	0.9724 ± 0.0086	0.946 ± 0.019	0.944 ± 0.073	0.91 ± 0.062	0.886 ± 0.075	0.892 ± 0.07	0.893 ± 0.036	0.863 ± 0.1
UniProt P38159|P38159-2	1.02 ± 0.048	1.02 ± 0.027	1.18 ± 0.036	1.29 ± 0.043	1.47 ± 0.052	1.65 ± 0.1	1.8 ± 0.15	2.04 ± 0.32
HMGN1 (UniProt P05114)	1.26 ± 0.29	1.29 ± 0.33	1.39 ± 0.48	1.52 ± 0.48	1.34 ± 0.34	1.83 ± 0.67	1.66 ± 0.36	1.8 ± 0.33
ZKSCAN1 (UniProt P17029)	0.9748 ± 0.0051	0.986 ± 0.034	0.987 ± 0.047	0.958 ± 0.024	0.963 ± 0.015	0.978 ± 0.026	1 ± 0.075	0.993 ± 0.041
ANXA5 (UniProt P08758)	0.882 ± 0.07	0.908 ± 0.054	0.878 ± 0.077	0.854 ± 0.076	0.819 ± 0.073	0.843 ± 0.089	0.794 ± 0.081	0.809 ± 0.085
M0R2U2|P22087 (UniProt P22087)	1.02 ± 0.054	1.03 ± 0.032	1.08 ± 0.068	1.21 ± 0.056	1.52 ± 0.068	1.77 ± 0.082	2.13 ± 0.11	2.47 ± 0.083
LGALS1 (UniProt P09382)	0.889 ± 0.036	0.886 ± 0.037	0.885 ± 0.042	0.789 ± 0.055	0.813 ± 0.11	0.822 ± 0.067	0.821 ± 0.03	0.809 ± 0.055
UniProt P49588|P49588-2	0.95 ± 0.017	0.981 ± 0.025	0.928 ± 0.032	0.895 ± 0.034	0.876 ± 0.043	0.905 ± 0.041	0.877 ± 0.04	0.848 ± 0.052
XPO1 (UniProt O14980)	1.01 ± 0.027	1.02 ± 0.033	0.936 ± 0.022	0.926 ± 0.072	0.916 ± 0.054	0.918 ± 0.033	0.882 ± 0.023	0.848 ± 0.044
UniProt O15260|O15260-2|Q5T8U5	1.13 ± 0.021	1.03 ± 0.05	1.05 ± 0.022	1.01 ± 0.07	1.04 ± 0.074	0.956 ± 0.055	1.03 ± 0.044	0.953 ± 0.03
UniProt P11388|P11388-2|P11388-3|P11388-4	1.06 ± 0.054	1.14 ± 0.036	1.2 ± 0.022	1.43 ± 0.052	1.73 ± 0.1	1.94 ± 0.16	2.01 ± 0.18	2.12 ± 0.15
UniProt O75582|A0A0A0MQV2	1.05 ± 0.079	1.06 ± 0.059	0.965 ± 0.044	0.965 ± 0.068	0.979 ± 0.083	0.965 ± 0.056	0.934 ± 0.031	0.912 ± 0.044
K7EQW8|P67936|K7ERG3 (UniProt P67936)	0.803 ± 0.15	0.716 ± 0.089	1.39 ± 0.5	1.19 ± 0.29	1.27 ± 0.27	1.27 ± 0.21	1.15 ± 0.34	1.83 ± 0.49
SLC16A7 (UniProt O60669)	1.09 ± 0.034	0.98 ± 0.24	1.143 ± 0.0046	1.06 ± 0.15	1.1 ± 0.079	0.966 ± 0.15	1.12 ± 0.089	1.05 ± 0.16
TGFB1 (UniProt P01137)	0.926 ± 0.072	1.02 ± 0.11	0.908 ± 0.091	0.961 ± 0.092	0.987 ± 0.055	0.958 ± 0.088	0.896 ± 0.11	0.968 ± 0.14
FXR2 (UniProt P51116)	1.08 ± 0.054	1.13 ± 0.081	1.27 ± 0.064	1.51 ± 0.14	1.8 ± 0.22	1.97 ± 0.25	2.13 ± 0.29	2.23 ± 0.35
TIMM44 (UniProt O43615)	0.992 ± 0.035	0.989 ± 0.041	0.993 ± 0.057	0.946 ± 0.058	0.954 ± 0.09	0.914 ± 0.082	0.946 ± 0.058	0.93 ± 0.064
UniProt P27540|P27540-2|P27540-4	0.978 ± 0.071	0.957 ± 0.12	0.957 ± 0.027	0.982 ± 0.11	1.02 ± 0.023	0.961 ± 0.055	0.961 ± 0.059	0.927 ± 0.027
